Structures can show the parent of a compound that is named as a salt.
Test system: MDA-MB-468
Test: phospho-S6 immunofluorescence (DAPI-normalised), per-plate z-score; higher = higher phospho-S6 signal (less pathway suppression)
Conditions: 24 h
Protocol: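 GPCR-targeted compound library (MedChemExpress HY-L006) tested on MDA-MB-468 PTEN-null TNBC cells in 384-well plates at 0.1, 1 or 10 uM, combined with vehicle, GDC0941 450 nM or lapatinib 1 uM, for 24 h. Phospho-S6 (S240/244) immunofluorescence normalised to DAPI and expressed as a per-plate z-score; values are the mean of biological triplicates.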

CC(C)c1noc(N2CCC(COc3ccc(-c4ccc(S(C)(=O)=O)cc4)nc3)CC2)n1 (compound 10 µM)
phospho-S6 immunofluorescence (z-score) (co-treatment: GDC0941 450 nM): -2.9
phospho-S6 immunofluorescence (z-score) (co-treatment: lapatinib 1 uM): -4.91
phospho-S6 immunofluorescence (z-score) (co-treatment: vehicle): -6.22

CC(=O)OCC(=O)[C@@]12OC(C)(C)O[C@@H]1C[C@H]1[C@@H]3C[C@H](F)C4=CC(=O)C=C[C@]4(C)[C@@]3(F)[C@@H](O)C[C@@]12C [Fluocinonide] (compound 10 µM)
phospho-S6 immunofluorescence (z-score) (co-treatment: GDC0941 450 nM): -0.28
phospho-S6 immunofluorescence (z-score) (co-treatment: lapatinib 1 uM): 0.59
phospho-S6 immunofluorescence (z-score) (co-treatment: vehicle): 0.62

CC(C)Cc1ccc([C@@H](C)C(=O)NS(C)(=O)=O)cc1 [Reparixin (L-lysine salt)] (compound 10 µM)
phospho-S6 immunofluorescence (z-score) (co-treatment: GDC0941 450 nM): -1.6
phospho-S6 immunofluorescence (z-score) (co-treatment: lapatinib 1 uM): -1.46
phospho-S6 immunofluorescence (z-score) (co-treatment: vehicle): -0.67

CC1(C)O[C@@H]2C[C@H]3[C@@H]4CCC5=CC(=O)C=C[C@]5(C)[C@H]4[C@@H](O)C[C@]3(C)[C@]2(C(=O)CO)O1 [Desonide] (compound 10 µM)
phospho-S6 immunofluorescence (z-score) (co-treatment: GDC0941 450 nM): -0.1
phospho-S6 immunofluorescence (z-score) (co-treatment: lapatinib 1 uM): 0.54
phospho-S6 immunofluorescence (z-score) (co-treatment: vehicle): 1.16

c1ccc(CC2=NCCN2)cc1 [Tolazoline (hydrochloride)] (compound 10 µM)
phospho-S6 immunofluorescence (z-score) (co-treatment: GDC0941 450 nM): 1.08
phospho-S6 immunofluorescence (z-score) (co-treatment: lapatinib 1 uM): 0.41
phospho-S6 immunofluorescence (z-score) (co-treatment: vehicle): 0.92

CN(C)CCC=C1c2ccccc2C=Cc2ccccc21 [Cyclobenzaprine (hydrochloride)] (compound 10 µM)
phospho-S6 immunofluorescence (z-score) (co-treatment: GDC0941 450 nM): 0.8
phospho-S6 immunofluorescence (z-score) (co-treatment: lapatinib 1 uM): -0.8
phospho-S6 immunofluorescence (z-score) (co-treatment: vehicle): -0.18

CN1CCN(CC(=O)N2c3ccccc3C(=O)Nc3cccnc32)CC1 [Pirenzepine (dihydrochloride)] (compound 10 µM)
phospho-S6 immunofluorescence (z-score) (co-treatment: GDC0941 450 nM): 1.51
phospho-S6 immunofluorescence (z-score) (co-treatment: lapatinib 1 uM): 1.09
phospho-S6 immunofluorescence (z-score) (co-treatment: vehicle): 0.23

O=C(COc1ccc(C(=O)c2ccccc2)cc1)NC1CCN(Cc2ccccc2)CC1 [AdipoRon] (compound 10 µM)
phospho-S6 immunofluorescence (z-score) (co-treatment: GDC0941 450 nM): -4.84
phospho-S6 immunofluorescence (z-score) (co-treatment: lapatinib 1 uM): -4.87
phospho-S6 immunofluorescence (z-score) (co-treatment: vehicle): -1.92
